From PubChem BioAssay (Tox21)
Results filed as inconclusive are left out. Active and inactive are the calls of the source. Unless noted, calls follow the shape of the dose curve; as a rule, active = well fitted curve in the direction sought with a large enough effect in the repeat runs; inconclusive = weak or mixed curves; inactive = no such curve, though single readings can be large; an effect the other way counts as inactive or inconclusive.

What was measured:
[1] = qHTS assay for small molecule agonists of the p53 signaling pathway (AID 651631; calls by dose curve; also: nearly all actives have a fitted effect of over 15% in size)
Outline: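 HCT-116 p53RE-bla reporter line, 16 h compound treatment at 37 °C, then fluorescence after 2 h with B/G FRET substrate.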

[2] = qHTS assay for small molecules that induce genotoxicity in human embryonic kidney cells expressing luciferase-tagged ATAD5 (AID 651632); also: nearly all actives have a fitted effect of over 15% in size
Outline: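 HEK293T cells carrying luciferase-tagged ATAD5 were given compound or DMSO vehicle and incubated 16 hr at 37C, 5% CO2. Luciferase activity was read after 30 min at room temperature with Amplite; a rise signals genotoxic stress.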

[3] = qHTS assay for small molecules that induce genotoxicity in human embryonic kidney cells expressing luciferase-tagged ATAD5 - cell viability (AID 651634; calls by dose curve; also: nearly all actives have a fitted effect of over 25% in size)
Outline: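 HEK293T cells carrying luciferase-tagged ATAD5, 2,000 cells/well, exposed to compound for 15.5 hr at 37C. Viability read as live-cell protease activity by CellTiter-Fluor fluorescence after 30 min at 37C.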

[4] = qHTS assay for small molecule disruptors of the mitochondrial membrane potential - cell viability (AID 720634; calls by dose curve;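 also: human HepG2 liver cancer cells; nearly all actives have a fitted effect of over 20% in size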)
Outline: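 HepG2 cells, 2,000 per well, attached overnight, then treated 1 hr at 37 C, 5% CO2. Viability read as ATP by CellTiter-Glo luminescence after 30 min at room temperature. Read in the same wells as the m-MPI membrane-potential dye assay.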

[5] = qHTS assay for small molecule disruptors of the mitochondrial membrane potential (AID 720635)
Outline: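 Mitochondrial membrane potential tracked with Mito-MPS dye, red aggregates (ex 540/em 590 nm) against green monomers (ex 490/em 535 nm). Compound treatment 1 hr at 37C, dye 30 min in HepG2.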

[6] = qHTS assay to test for compound auto fluorescence at 590 nm (red) in HepG2 cells (AID 720674)
Outline: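 Red autofluorescence (Ex/Em 540/590 nm, Rose Bengal sodium equivalents) was measured in HepG2 cells, 2,000 per well in MEM plus 10% FBS, plated overnight at 37 C. Readings were taken 1 hr after adding 23 nL compound or DMSO, at 37 C and 5% CO2.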

[7] = qHTS assay to test for compound auto fluorescence at 535 nm (green) in HepG2 cells (AID 720675)
[8] = qHTS assay to test for compound auto fluorescence at 460 nm (blue) in HEK293 cells (AID 720678)
Outline: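 Triamterene serves as the blue fluorophore standard. Compound signal at 405/460 nm is read in HEK293 wells (2,000 cells, 10% dialyzed FBS) after overnight treatment at 37C.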

[9] = qHTS assay to test for compound auto fluorescence at 590 nm (red) in HEK293 cells (AID 720679)
Outline: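 We plated HEK293 cells in 10% dialyzed FBS medium, let them adhere for 4-5 hr, then added 23 nL compound. Overnight at 37C and 5% CO2 preceded fluorescence measurement at 540/590nm.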

[10] = qHTS assay to test for compound auto fluorescence at 535 nm (green) in HEK293 cells (AID 720680)
[11] = qHTS assay to test for compound auto fluorescence at 535 nm (green) in HEK293 cell free culture (AID 720682)
Outline: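 Steps: dispense DMEM/10% FBS into empty wells; pin in compound or DMSO; measure fluorescence at 485/535 nm. Values are fluorescein equivalents.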

[12] = qHTS assay to test for compound auto fluorescence at 590 nm (red) in HepG2 cell free culture (AID 720684)
Outline: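 Steps: dispense MEM/10% FBS medium, no cells; pin compound or DMSO vehicle; read red channel, Ex/Em 540/590 nm. Output given as Rose Bengal sodium equivalents.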

[13] = qHTS assay to test for compound auto fluorescence at 460 nm (blue) in HepG2 cell free culture (AID 720685)
Outline: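 Compound (23 nL) or DMSO pinned into cell-free MEM with 10% FBS; blue fluorescence read at 405/460 nm excitation/emission, expressed as auto-fluorescence equivalency to triamterene.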

[14] = qHTS assay to test for compound auto fluorescence at 535 nm (green) in HepG2 cell free culture (AID 720686)
[15] = qHTS assay to test for compound auto fluorescence at 460 nm (blue) in HepG2 cells (AID 720687)
Outline: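 Blue-channel autofluorescence (Ex/Em 405/460 nm, triamterene-equivalent) was measured after 1 hr compound exposure at 37 C, 5% CO2. Cells were HepG2, plated overnight at 37 C in MEM plus 10% FBS.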

[16] = qHTS assay to test for compound auto fluorescence at 460 nm (blue) in HEK293 cell free culture (AID 720681)
Outline: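 Blue fluorescence (Ex 405/Em 460 nm, triamterene-equivalent) was read immediately after pin transfer of compound or DMSO into medium (DMEM, 10% FBS) without cells.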

[17] = qHTS assay to test for compound auto fluorescence at 590 nm (red) in HEK293 cell free culture (AID 720683)
Outline: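 Red-channel autofluorescence of compounds in culture medium (DMEM, 10% FBS), no cells, measured at 540/590 nm. Rose Bengal sodium is the reference fluorophore for equivalence.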

[18] = biological target: Glucocorticoid receptor (Homo sapiens) (UniProt P04150); test: qHTS assay to identify small molecule agonists of the glucocorticoid receptor (GR) signaling pathway (AID 720691; active = well fitted activation curve with a large enough effect in the signal ratio in the repeat runs, not every such curve was filed as active; the % refers to the signal ratio); conditions: GR-bla HeLa, beta-lactamase reporter ratio, 18 h; activation: at 62.4 µM (top of the series) unless noted
Sequence of Glucocorticoid receptor (Homo sapiens) (P04150 whole entry, looked up): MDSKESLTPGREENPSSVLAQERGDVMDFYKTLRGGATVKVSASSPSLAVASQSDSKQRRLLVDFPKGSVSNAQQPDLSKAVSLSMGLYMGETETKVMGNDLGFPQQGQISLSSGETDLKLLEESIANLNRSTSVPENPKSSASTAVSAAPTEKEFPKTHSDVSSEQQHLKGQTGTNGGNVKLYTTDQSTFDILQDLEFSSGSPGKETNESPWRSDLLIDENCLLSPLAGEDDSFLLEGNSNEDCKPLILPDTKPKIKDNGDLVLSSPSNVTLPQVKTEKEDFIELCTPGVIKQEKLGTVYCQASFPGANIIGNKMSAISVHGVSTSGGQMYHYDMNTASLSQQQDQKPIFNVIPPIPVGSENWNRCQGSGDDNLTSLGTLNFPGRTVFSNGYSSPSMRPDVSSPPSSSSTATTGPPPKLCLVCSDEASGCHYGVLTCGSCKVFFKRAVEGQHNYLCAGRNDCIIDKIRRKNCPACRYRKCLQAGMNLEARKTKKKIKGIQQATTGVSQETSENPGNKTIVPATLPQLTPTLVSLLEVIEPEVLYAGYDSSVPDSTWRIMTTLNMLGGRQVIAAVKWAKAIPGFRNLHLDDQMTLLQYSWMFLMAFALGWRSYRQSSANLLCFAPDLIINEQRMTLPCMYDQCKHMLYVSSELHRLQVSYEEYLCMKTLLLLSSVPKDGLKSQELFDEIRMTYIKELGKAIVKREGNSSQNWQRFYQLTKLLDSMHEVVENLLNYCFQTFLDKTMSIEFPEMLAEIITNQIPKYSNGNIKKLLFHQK
Outline: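 GR-bla HeLa cells carrying a GRE-driven beta-lactamase reporter, exposed to compounds for 18 h at 37 C. Reporter activation read as fluorescence after 2 h with LiveBLAzer B/G FRET substrate at room temperature.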

[19] = biological target: Glucocorticoid receptor (Homo sapiens) (UniProt P04150); test: qHTS assay to identify small molecule antagonists of the glucocorticoid receptor (GR) signaling pathway (AID 720692; active = well fitted inhibition curve with a large enough effect in the signal ratio in the repeat runs, not every such curve was filed as active; the % refers to the signal ratio)
Outline: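 GR-bla HeLa cells carrying a GRE-driven beta-lactamase reporter received compound after 4 h plating, then dexamethasone (5 nM final). After 18 h at 37C, the FRET substrate was loaded for 2 h at room temperature and fluorescence read.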

[20] = qHTS assay for small molecule agonists of the p53 signaling pathway - cell viability (AID 651633; calls by dose curve;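 also: p53RE-bla HCT reporter cells with a stable beta-lactamase p53 reporter; nearly all actives have a fitted effect of over 30% in size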)
Outline: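 Viability counter-read: CellTiter-Glo luminescence (30 min, room temperature) in the same p53RE-bla plates. These plates had been exposed to compounds for 16 h at 37 C.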

Measured: Potency

COc1ccc(C(=O)N2CCN(CC(=O)N3CCOCC3)CC2)cc1
inactive: [1] | [2] | [3] | [4] | [5] | [6] | [7] | [8] | [9] | [10] | [11] | [12] | [13] | [14] | [15]

Nc1cc(C(=O)O)c(O)c(S(=O)(=O)O)c1
inactive: [1] | [2] | [3] | [4] | [5] | [6] | [7] | [8] | [10] | [16] | [11] | [17] | [12] | [13] | [14] | [15] | [18] | [19]

OCc1cc(C(O)CNCCCCCCOCCCCc2ccccc2)ccc1O (configuration not stated)
inactive: [1] | [2] | [3] | [4] | [6] | [7] | [8] | [9] | [10] | [16] | [17] | [12] | [13] | [14] | [15] | [18] | [19]

C[C@H](CCC(=O)O)[C@H]1CC[C@H]2[C@@H]3CC[C@@H]4C[C@H](O)CC[C@]4(C)[C@H]3C[C@H](O)[C@]12C
inactive: [1] | [2] | [3] | [4] | [6] | [8] | [9] | [10] | [16] | [11] | [17] | [12] | [13] | [14] | [15] | [18]

C=CCOC(=O)CCC1CCCCC1
inactive: [1] | [2] | [3] | [4] | [5] | [6] | [7] | [8] | [9] | [10] | [16] | [11] | [17] | [12] | [13] | [14] | [15] | [18]

CCCCCCCCCOS(=O)(=O)O
inactive: [1] | [2] | [3] | [6] | [7] | [8] | [9] | [10] | [16] | [11] | [17] | [12] | [13] | [14] | [15]

C#C[C@]1(O)CC[C@H]2[C@@H]3CCc4cc(OC5CCCC5)ccc4[C@H]3CC[C@@]21C
inactive: [1] | [2] | [3] | [4] | [6] | [7] | [8] | [10] | [16] | [11] | [12] | [13] | [14] | [15]

O=C1[C@H]2CCCC[C@H]2C(=O)N1CCCCN1CCN(c2nsc3ccccc23)CC1
inactive: [1] | [2] | [20] | [3] | [7] | [8] | [9] | [10] | [16] | [17] | [12] | [13] | [14] | [15]
